{"source": "the supplement of paper PMC6555819"}
{"tested_on": "RARa:RXR (NR concentration 270 nM, RXRa partner concentration 90 nM)", "assay": "PBM binding z-score (relative to random genomic background probes); higher = stronger binding; sequences stand for … in GC…GCGATTGACAGCGTAGAATGAAGG", "summary_of_the_method": "(§1)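 Binding z-scores were set against random background probes. The data came from custom Agilent 4×180K protein-binding microarrays carrying double-stranded probes with 34-nt variable regions, incubated 1 h with ligand-free nuclear receptor dimers. Partner-specific antibodies detected binding, and scanned fluorescence was regression-normalized.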"}
{"sequence": "TCTTGTAGGTCAGCAGGTTAAGAAAGCTGGCCAA", "PBM binding z-score": 2.84}
{"sequence": "TAGCCTAGGTCATTCAGGGCCCAGTATAGAAAGC", "PBM binding z-score": 2.32}
{"sequence": "AATATAGGGTCACTAGGCCAGAGTAGGTACGAAT", "PBM binding z-score": 4.66}
{"sequence": "CCTCCGAGGACAACAGGAGGTCAGAGCTGCCAGA", "PBM binding z-score": 2.7}
{"sequence": "CCTAGCTGGTCAAGGTCACACACGCTATAGGTAC", "PBM binding z-score": 4.64}
{"sequence": "ATCGAAAGGTCGTCAGGTGAGTATACAGAAAGGC", "PBM binding z-score": 3.91}
{"sequence": "ATCGAAAGGTCGTGAGGTGAATATACAGAAAGGC", "PBM binding z-score": 4.96}
{"sequence": "TGAATGAGGTTATAAGAGCAGGGAACGTTGCAAA", "PBM binding z-score": 1.39}
{"sequence": "CCTAGTTGGCCAGGAGGTCACACACCGGATATGA", "PBM binding z-score": 4.66}
{"sequence": "AGTCAAAGTTCACTAGGTAACGTCAGATTCAGCT", "PBM binding z-score": 3.22}
{"sequence": "AGAACGAGGGCACGCTGAGTAGATAGCAGAGTAG", "PBM binding z-score": 0.712}
{"sequence": "TCAGACAGGTGATGGTAACTCAGGTACGCAGTCG", "PBM binding z-score": 0.242}
{"sequence": "CCTCGGAGGACAAGAGGAGGTCAGAGCTGCCAGA", "PBM binding z-score": 1.94}
{"sequence": "ATATGTAGGTTATCGGGTAATTCAGTTTGCGCAT", "PBM binding z-score": 1.11}
{"sequence": "GCTATTAGTTGAAAGCGCAACCGAATGATTCTCG", "PBM binding z-score": -0.564}
{"sequence": "CGGCAAAGTTCAAGGTAACGTAACAGAAAGCAGC", "PBM binding z-score": 3.29}
{"sequence": "ATACCAAGGTGATCGTGAGGTTGTTGATACTAAC", "PBM binding z-score": 0.978}
{"sequence": "ACAGACAGGTGAGTGAAGGTACCTCAGCTGGACG", "PBM binding z-score": -0.657}
{"sequence": "GGAACGACGGCATTCGAGTTGATAGCATGGCGAT", "PBM binding z-score": -0.766}
{"sequence": "TCGCGTAGGTTACCAATGGGGCATTCAGCTTTCT", "PBM binding z-score": 0.355}
{"sequence": "TTACCAAGGTAAGCTGAGGTCGTTGATCCAACTC", "PBM binding z-score": 1.9}
{"sequence": "CCTACTGGGCCACGAAAGGTCAGTGATTCAGTGA", "PBM binding z-score": 3.82}
{"sequence": "GCTTCTAGATCAAGGTTAAGAAAGACTAAGCTAA", "PBM binding z-score": 0.885}
{"sequence": "ACGATTAGTTGAGACGAGGGCAACCGATAGGTTG", "PBM binding z-score": 0.874}
{"sequence": "ATATGTAGGTGAGCTGGGGTCATTCAGACTAGGC", "PBM binding z-score": 5.85}
{"sequence": "CCTAGTTGGTCAGGAGGTCTCACACCGGATATGA", "PBM binding z-score": 0.0681}
{"sequence": "CTCGAAAGGTCGTGCTCAGGTGAGGATACCAAAC", "PBM binding z-score": 3.92}
{"sequence": "CCGGCTGGGGCAAGGTTACCATAACGCACAGCCA", "PBM binding z-score": 0.922}
{"sequence": "CCGACTGGGGCATAAGGTTACCATAAGCCAGCCC", "PBM binding z-score": 1.11}
{"sequence": "GCGACTGGGGCACAGCAGGTTACCATAAGGTTGG", "PBM binding z-score": 0.435}
{"sequence": "AGTCAAAGTTAAGGACGAGGTAACGTAAAGCACG", "PBM binding z-score": 1.19}
{"sequence": "CGTCCAAGGTCAACGTCAGTGAAAGAGACTCGAA", "PBM binding z-score": 4.09}
{"sequence": "ACAGACAGGTGAGTGAATGTAACTCAGCTGGACG", "PBM binding z-score": 0.0204}
{"sequence": "GCTGCTAGGTCAACTGATGGTCAGATAAAGCTCG", "PBM binding z-score": 3.42}
{"sequence": "TGAATGAGGTTATAGGATCAGGGAACGTTGCAAA", "PBM binding z-score": 1.82}
{"sequence": "TAGTCTAGGTCATTGGGCCAGTATAGTACGCATC", "PBM binding z-score": 2.72}
{"sequence": "CCAACTGGGCCAAAGGTCATTGATTCCAATGCTC", "PBM binding z-score": 6.04}
{"sequence": "AGCCAAAGTTCATCTAGGTAACGTAAGATATGCT", "PBM binding z-score": 3.87}
{"sequence": "TCATATAGGTCATACAGGTGAAAGTCGGCATCTA", "PBM binding z-score": 4.44}
{"tested_on": "RARa homodimer (NR concentration 270 nM)", "assay": "PBM binding z-score (relative to random genomic background probes); higher = stronger binding; sequences stand for … in GC…GCGATTGACAGCGTAGAATGAAGG", "summary_of_the_method": "as §1"}
{"sequence": "TCTTGTAGGTCAGCAGGTTAAGAAAGCTGGCCAA", "PBM binding z-score": 0.787}
{"sequence": "TAGCCTAGGTCATTCAGGGCCCAGTATAGAAAGC", "PBM binding z-score": -0.0549}
{"sequence": "AATATAGGGTCACTAGGCCAGAGTAGGTACGAAT", "PBM binding z-score": 0.81}
{"sequence": "CCTCCGAGGACAACAGGAGGTCAGAGCTGCCAGA", "PBM binding z-score": -0.117}
{"sequence": "CCTAGCTGGTCAAGGTCACACACGCTATAGGTAC", "PBM binding z-score": 2.61}
{"sequence": "ATCGAAAGGTCGTCAGGTGAGTATACAGAAAGGC", "PBM binding z-score": 0.966}
{"sequence": "ATCGAAAGGTCGTGAGGTGAATATACAGAAAGGC", "PBM binding z-score": 1.14}
{"sequence": "TGAATGAGGTTATAAGAGCAGGGAACGTTGCAAA", "PBM binding z-score": 0.226}
{"sequence": "CCTAGTTGGCCAGGAGGTCACACACCGGATATGA", "PBM binding z-score": 1.39}
{"sequence": "AGTCAAAGTTCACTAGGTAACGTCAGATTCAGCT", "PBM binding z-score": 1.07}
{"sequence": "AGAACGAGGGCACGCTGAGTAGATAGCAGAGTAG", "PBM binding z-score": -0.354}
{"sequence": "TCAGACAGGTGATGGTAACTCAGGTACGCAGTCG", "PBM binding z-score": 0.298}
{"sequence": "CCTCGGAGGACAAGAGGAGGTCAGAGCTGCCAGA", "PBM binding z-score": 0.29}
{"sequence": "ATATGTAGGTTATCGGGTAATTCAGTTTGCGCAT", "PBM binding z-score": 1.97}
{"sequence": "GCTATTAGTTGAAAGCGCAACCGAATGATTCTCG", "PBM binding z-score": -0.0512}
{"sequence": "CGGCAAAGTTCAAGGTAACGTAACAGAAAGCAGC", "PBM binding z-score": 0.805}
{"sequence": "ATACCAAGGTGATCGTGAGGTTGTTGATACTAAC", "PBM binding z-score": 0.0495}
{"sequence": "ACAGACAGGTGAGTGAAGGTACCTCAGCTGGACG", "PBM binding z-score": -1.02}
{"sequence": "GGAACGACGGCATTCGAGTTGATAGCATGGCGAT", "PBM binding z-score": -0.761}
{"sequence": "TCGCGTAGGTTACCAATGGGGCATTCAGCTTTCT", "PBM binding z-score": -1.2}
{"sequence": "TTACCAAGGTAAGCTGAGGTCGTTGATCCAACTC", "PBM binding z-score": -1.52}
{"sequence": "CCTACTGGGCCACGAAAGGTCAGTGATTCAGTGA", "PBM binding z-score": 1.31}
{"sequence": "GCTTCTAGATCAAGGTTAAGAAAGACTAAGCTAA", "PBM binding z-score": -0.746}
{"sequence": "ACGATTAGTTGAGACGAGGGCAACCGATAGGTTG", "PBM binding z-score": 0.365}
{"sequence": "ATATGTAGGTGAGCTGGGGTCATTCAGACTAGGC", "PBM binding z-score": 0.796}
{"sequence": "CCTAGTTGGTCAGGAGGTCTCACACCGGATATGA", "PBM binding z-score": 1.06}
{"sequence": "CTCGAAAGGTCGTGCTCAGGTGAGGATACCAAAC", "PBM binding z-score": 0.325}
{"sequence": "CCGGCTGGGGCAAGGTTACCATAACGCACAGCCA", "PBM binding z-score": -0.728}
{"sequence": "CCGACTGGGGCATAAGGTTACCATAAGCCAGCCC", "PBM binding z-score": -0.464}
{"sequence": "GCGACTGGGGCACAGCAGGTTACCATAAGGTTGG", "PBM binding z-score": -0.475}
{"sequence": "AGTCAAAGTTAAGGACGAGGTAACGTAAAGCACG", "PBM binding z-score": 0.205}
{"sequence": "CGTCCAAGGTCAACGTCAGTGAAAGAGACTCGAA", "PBM binding z-score": 1.2}
{"sequence": "ACAGACAGGTGAGTGAATGTAACTCAGCTGGACG", "PBM binding z-score": -0.0735}
{"sequence": "GCTGCTAGGTCAACTGATGGTCAGATAAAGCTCG", "PBM binding z-score": -0.022}
{"sequence": "TGAATGAGGTTATAGGATCAGGGAACGTTGCAAA", "PBM binding z-score": 0.469}
{"sequence": "TAGTCTAGGTCATTGGGCCAGTATAGTACGCATC", "PBM binding z-score": 1.24}
{"sequence": "CCAACTGGGCCAAAGGTCATTGATTCCAATGCTC", "PBM binding z-score": 0.958}
{"sequence": "AGCCAAAGTTCATCTAGGTAACGTAAGATATGCT", "PBM binding z-score": 2.24}
{"sequence": "TCATATAGGTCATACAGGTGAAAGTCGGCATCTA", "PBM binding z-score": 2.39}
